# Data reported in PubChem BioAssay.
# Records with an inconclusive call do not appear. This is one part of the list. Activity calls are given as the source filed them.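 The calls were made as follows, unless noted: active = GFP signal, as percent of the solvent control, above the screen mean plus 3 SD, about 149; inconclusive = no reading because the compound's own fluorescence upset strain identification; inactive = the rest.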
# How the values were obtained:
# [1] = interference with biotin-avidin bead interaction – biochemical, flow cytometry, bead-based, counter-screen for RGS protein interaction modulators (AID 1783;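 active = inhibition above 50%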;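 also: median green fluorescence of gated singlet beads compared with DMSO control wells; 0% = DMSO wells and 100% = complete loss of bead fluorescence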); conditions: streptavidin beads, fluorescein-biotin binding; at 10 µM, stronger effect = higher value
# [2] = molecular target: Guanine nucleotide-binding protein G(o) subunit alpha (Homo sapiens) (UniProt P09471); assay: retest of RGS8-Galphao interaction hits – biochemical, multiplexed bead flow cytometry, single concentration, confirmation (AID 1836; in the data active = binding response below about 72% or above about 130%; inactive = in between;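 also: Galphao activated as GDP AlF4 complex before binding bead RGS8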); conditions: bead-based flow cytometry RGS8-Galphao binding, fluorescence; at 10 µM; actives lie on both sides
# Chain of Guanine nucleotide-binding protein G(o) subunit alpha (Homo sapiens) (P09471 whole entry, looked up): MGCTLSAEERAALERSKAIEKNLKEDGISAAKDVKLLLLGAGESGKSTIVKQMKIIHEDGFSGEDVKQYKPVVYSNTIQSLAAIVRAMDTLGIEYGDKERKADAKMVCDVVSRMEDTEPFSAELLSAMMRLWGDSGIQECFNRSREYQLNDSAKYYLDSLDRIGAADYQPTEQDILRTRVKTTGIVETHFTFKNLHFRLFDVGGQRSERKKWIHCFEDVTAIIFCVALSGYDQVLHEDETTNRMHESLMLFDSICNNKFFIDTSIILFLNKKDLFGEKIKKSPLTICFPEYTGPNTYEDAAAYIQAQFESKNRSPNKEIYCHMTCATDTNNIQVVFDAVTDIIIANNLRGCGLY
# [3] = molecular target: Guanine nucleotide-binding protein G(o) subunit alpha (Homo sapiens) (UniProt P09471); assay: retest of RGS7-Galphao interaction hits – biochemical, multiplexed bead flow cytometry, single concentration, confirmation (AID 1837; in the data active = response below about 75% or above about 130%; inactive = in between;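 also: fluorescent Galphao activated with GDP and aluminum fluoride binding bead-coupled RGS7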); conditions: bead-based flow cytometry RGS7-Galphao binding; at 10 µM; actives lie on both sides
# [4] = molecular target: Regulator of G-protein signaling 16 (Homo sapiens) + Guanine nucleotide-binding protein G(o) subunit alpha (Homo sapiens) (UniProt O15492+P09471); assay: RGS16 and Galphao interaction regulators – biochemical, single concentration, multiplexed bead flow cytometry, confirmation (AID 1838; in the data active = response below about 74% or above about 130%; inactive = in between;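 also: Galphao activated as the GDP aluminium fluoride complex binding bead-coupled RGS16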); conditions: bead-based flow cytometry, at 10 µM, actives lie on both sides
# Chain of Regulator of G-protein signaling 16 (Homo sapiens) + Guanine nucleotide-binding protein G(o) subunit alpha (Homo sapiens) (O15492 whole entry, looked up): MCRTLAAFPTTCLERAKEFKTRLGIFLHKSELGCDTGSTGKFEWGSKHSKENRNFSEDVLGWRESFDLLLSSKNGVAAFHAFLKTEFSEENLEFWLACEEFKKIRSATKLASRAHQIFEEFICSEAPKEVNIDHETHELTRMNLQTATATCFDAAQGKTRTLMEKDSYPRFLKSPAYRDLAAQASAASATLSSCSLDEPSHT
# Chain of Regulator of G-protein signaling 16 (Homo sapiens) + Guanine nucleotide-binding protein G(o) subunit alpha (Homo sapiens) (P09471 whole entry, looked up): as the sequence (P09471 whole entry, looked up) above
# [5] = molecular target: Guanine nucleotide-binding protein G(o) subunit alpha (Homo sapiens) (UniProt P09471); assay: RGS4 and Galphao interaction regulators – biochemical, single concentration, multiplexed bead flow cytometry, confirmation (AID 1840; in the data active = binding response below about 74% or above about 130%; inactive = in between); conditions: at 10 µM, actives lie on both sides
# [6] = molecular target: Guanine nucleotide-binding protein G(o) subunit alpha (Homo sapiens) + Regulator of G-protein signaling 19 (Homo sapiens) (UniProt P09471+P49795); assay: RGS19 interaction with Gαo, hit retest – biochemical, single point, multiplexed bead flow cytometry, confirmation (AID 1841; in the data active = response below about 50% or above about 160%; inactive = in between;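 also: 100% = no compound control and 0% = blank background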); conditions: bead-based flow cytometry RGS19-Galphao binding; at 10 µM; actives lie on both sides
# Chain of Guanine nucleotide-binding protein G(o) subunit alpha (Homo sapiens) + Regulator of G-protein signaling 19 (Homo sapiens) (P09471 whole entry, looked up): as above
# Chain of Guanine nucleotide-binding protein G(o) subunit alpha (Homo sapiens) + Regulator of G-protein signaling 19 (Homo sapiens) (P49795 whole entry, looked up): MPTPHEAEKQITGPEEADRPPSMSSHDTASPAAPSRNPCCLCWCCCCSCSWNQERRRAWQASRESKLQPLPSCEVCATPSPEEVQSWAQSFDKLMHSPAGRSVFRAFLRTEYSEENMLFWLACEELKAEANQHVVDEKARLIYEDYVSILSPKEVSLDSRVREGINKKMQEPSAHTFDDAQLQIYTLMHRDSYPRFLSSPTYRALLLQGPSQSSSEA
# [7] = rapamycin-like changes in RPL19A-GFP expression – cell-based, S. cerevisiae, multiplex flow cytometry, primary screen (AID 1862; in the data active = percent of DMSO control GFP below about 86%;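 also: lower values mimic rapamycin by blocking the RPL19A rise seen in DMSO cells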); conditions: S. cerevisiae RPL19A-GFP strain, flow cytometry fluorescence, 3 h; at 10 µM; stronger effect = lower value
# [8] = TOR pathway GLN3 branch reporter MEP2-GFP changes – S. cerevisiae, multiplex flow cytometry, primary screen (AID 1867;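 active = GFP response, as percent of the DMSO control, above the screen-wide mean plus 3 SD, about 139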;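 also: median GFP channel fluorescence of barcode-gated MEP2-GFP cells measured by flow cytometry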); conditions: S. cerevisiae MEP2-GFP strain, 3 h, at 10 µM, stronger effect = higher value, 100% means same as DMSO wells
# [9] = TOR pathway RTG branch CIT2 reporter changes – S. cerevisiae, GFP fusion, multiplex flow cytometry, primary screen (AID 1870;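 active = percent response above a set limit, the screen-wide mean plus 3 SD, cut at about 130% in these data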;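 also: barcoded CIT2-GFP strain pooled with four other GFP strains with rapamycin as positive control; median GFP fluorescence per well over plate mean of DMSO wells so 100% = DMSO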); conditions: S. cerevisiae CIT2-GFP expression, 3 h, at 10 µM, stronger effect = higher value
# [10] = TOR pathway LAP4-GFP level changes – S. cerevisiae, multiplex flow cytometry, primary screen (AID 1873); conditions: S. cerevisiae LAP4-GFP expression, 3 h, at 10 µM, stronger effect = higher value
# [11] = yeast AGP1-GFP level changes, GLN3 branch – cell-based, multiplex flow cytometry, S. cerevisiae, primary screen (AID 1887;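 active = GFP signal above the screen-wide mean plus 3 SD, that is over about 124.5% of the solvent control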;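 also: AGP1-GFP fusion strain of S. cerevisiae within a five-strain barcoded multiplex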); conditions: 3 h, at 10 µM, stronger effect = higher value
# [12] = hit retest on RPL19A-GFP reporter strain – cell-based, S. cerevisiae, flow cytometry, cherry picks, mother/daughter gates, confirmation (AID 2270;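 active = GFP response below 50% of the DMSO control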); conditions: 3 h, at 10 µM, stronger effect = lower value, 100 = same GFP as DMSO wells
# [13] = yeast TOR pathway reporter LAP4-GFP change – cell-based, cherry picks, flow cytometry, mother/daughter gates, confirmation (AID 2271;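 active = GFP response above 150% of the DMSO control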;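 also: ratio of sample to DMSO plate mean so 100% equals DMSO level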); conditions: S. cerevisiae LAP4-GFP strain, 3 h, at 10 µM, stronger effect = higher value, 100 means same as DMSO control
# [14] = TOR pathway reporter MEP2-GFP, retest of hits – S. cerevisiae, flow cytometry GFP, cherry picks, confirmation (AID 2272;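 active = GFP response above 150% of the DMSO control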;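 also: ratio of well signal to plate DMSO mean so 100% equals DMSO level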); conditions: S. cerevisiae MEP2-GFP strain, 3 h, at 10 µM, stronger effect = higher value
# [15] = TOR pathway CIT2 reporter hit retest – S. cerevisiae, GFP fusion, cherry picks, mother/daughter gates, confirmation (AID 2274;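 active = GFP response above 150% of the DMSO level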); conditions: S. cerevisiae CIT2-GFP strain, flow cytometry, 3 h, at 10 µM, stronger effect = higher value
# [16] = reduced mouse 2C T cell binding to pMHC/ICAM-1 vesicles – MLPCN validation set, flow cytometry, LFA-1/ICAM-1 modulator project, pilot screen (AID 2523;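 active = response below a set limit, under 55% cells CD8-positive and vesicle-bound, and CD8 cells' 90th-percentile brightness under 279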;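 as to vesicle binding response: mean PE anti-B7-1 fluorescence of CD8+ cells relative to row control; 100% = QL9-loaded vesicles with DMSO vehicle in the same plate row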); conditions: 2C mouse CD8+ T cells, at 7 µM, stronger effect = lower value; double positive events: measured here: CD8+/vesicle+ event percentage
# [17] = measured here: daughter cell gate
# [18] = measured here: mother cell gate
# [19] = measured here: daughter cell gate response
# [20] = measured here: mother cell gate response
structure (smiles),measurement,setting,value
C=CCNc1nc(N)c(C(=C(C#N)C#N)c2ccccc2)s1,inhibition,[1],0.8% (inactive)
same,binding response (% of control),[2],98.2% (inactive)
same,response (percent of control binding),[3],87.1% (inactive)
same,response (% of control binding),[4],99% (inactive)
same,binding response (% of control),[5],95.9% (inactive)
same,response (percent of control binding),[6],113% (inactive)
N#C/C(C(N)=O)=c1/ccc2c(c1)N1C3=C(CCCC3)CC3CCCCC31N=2 (stereo not given),percent of DMSO control GFP,[7],104% (inactive)
same,GFP response vs DMSO,[8],113% (inactive)
same,percent response of DMSO control,[9],94.5% (inactive)
same,GFP response vs DMSO,[10],170% (active)
same,"GFP response, % of DMSO",[11],105% (inactive)
same,GFP response vs DMSO,[12],92.7% (inactive)
same,GFP response vs DMSO,[12]; [17],88.8%
same,GFP response vs DMSO,[12]; [18],93.3%
same,GFP response relative to DMSO,[13],118% (inactive)
same,GFP response relative to DMSO,[13]; [19],115%
same,GFP response relative to DMSO,[13]; [20],123%
same,GFP response vs DMSO,[14],101% (inactive)
same,"GFP response, % of DMSO",[15],88.9% (inactive)
same,"GFP response, % of DMSO",[15]; [17],85.2%
same,"GFP response, % of DMSO",[15]; [18],89.3%
same,double positive events,[16],59.5%
same,vesicle binding response,[16],108% (inactive)
N=c1nc(N2CCCCC2)cc(N)n1O,percent of DMSO control GFP,[7],90.9% (inactive)
same,GFP response vs DMSO,[8],143% (active)
same,percent response of DMSO control,[9],107% (inactive)
same,GFP response vs DMSO,[10],86.4% (inactive)
same,"GFP response, % of DMSO",[11],90.1% (inactive)
same,GFP response vs DMSO,[12],97.4% (inactive)
same,GFP response vs DMSO,[12]; [17],97.4%
same,GFP response vs DMSO,[12]; [18],97.4%
same,GFP response relative to DMSO,[13],101% (inactive)
same,GFP response relative to DMSO,[13]; [19],101%
same,GFP response relative to DMSO,[13]; [20],99.3%
same,GFP response vs DMSO,[14],98.3% (inactive)
same,"GFP response, % of DMSO",[15],99.7% (inactive)
same,"GFP response, % of DMSO",[15]; [17],103%
same,"GFP response, % of DMSO",[15]; [18],99.7%
same,double positive events,[16],59.7%
same,vesicle binding response,[16],117% (inactive)
COc1ccc(-c2[nH]ncc2CN(CCO)Cc2cccs2)c(F)c1,percent of DMSO control GFP,[7],102% (inactive)
same,GFP response vs DMSO,[8],105% (inactive)
same,percent response of DMSO control,[9],104% (inactive)
same,GFP response vs DMSO,[10],99.1% (inactive)
same,"GFP response, % of DMSO",[11],105% (inactive)
same,GFP response vs DMSO,[12],96.8% (inactive)
same,GFP response vs DMSO,[12]; [17],97.4%
same,GFP response vs DMSO,[12]; [18],98.4%
same,GFP response relative to DMSO,[13],94.1% (inactive)
same,GFP response relative to DMSO,[13]; [19],94.4%
same,GFP response relative to DMSO,[13]; [20],94%
same,GFP response vs DMSO,[14],100% (inactive)
same,"GFP response, % of DMSO",[15],99.7% (inactive)
same,"GFP response, % of DMSO",[15]; [17],103%
same,"GFP response, % of DMSO",[15]; [18],99.7%
same,double positive events,[16],62.7%
same,vesicle binding response,[16],142% (inactive)
O=C(Nc1ccccc1)OCc1cc(-c2ccc(Cl)cc2)on1,inhibition,[1],2.5% (inactive)
same,binding response (% of control),[2],107% (inactive)
same,response (percent of control binding),[3],88.4% (inactive)
same,response (% of control binding),[4],107% (inactive)
same,binding response (% of control),[5],93.7% (inactive)
same,response (percent of control binding),[6],55.4% (inactive)
CC(NCCc1ccc(O)cc1)C(O)c1ccc(O)cc1 (stereo not given),percent of DMSO control GFP,[7],92.4% (inactive)
same,GFP response vs DMSO,[8],144% (active)
same,percent response of DMSO control,[9],91.3% (inactive)
same,GFP response vs DMSO,[10],80.9% (inactive)
same,"GFP response, % of DMSO",[11],93.1% (inactive)
same,GFP response vs DMSO,[12],93% (inactive)
same,GFP response vs DMSO,[12]; [17],91.6%
same,GFP response vs DMSO,[12]; [18],94.1%
same,GFP response relative to DMSO,[13],97.9% (inactive)
same,GFP response relative to DMSO,[13]; [19],96%
same,GFP response relative to DMSO,[13]; [20],98.3%
same,GFP response vs DMSO,[14],100% (inactive)
same,"GFP response, % of DMSO",[15],101% (inactive)
same,"GFP response, % of DMSO",[15]; [17],101%
same,"GFP response, % of DMSO",[15]; [18],103%
same,double positive events,[16],59%
same,vesicle binding response,[16],174% (inactive)
